Holding throughout (details): mRNA level, 48 h; actives raise or lower the signal
Read-out in assay [1]: catalase (CAT), CAT (gene 847)
Put plainly: LTEA_HepaRG_CAT: Life Technologies and Expression Analysis (LTEA) Assay for catalase (CAT) using HepaRG (AID 2283452). The method in brief:
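HepaRG cells in serum-free induction medium, 0.5% DMSO vehicle, exposed 48 h in duplicate over 8 half-log concentrations from 100 uM. CAT mRNA measured by qRT-PCR, normalized to ACTB, GAPDH, POLR2A; bidirectional fit versus DMSO.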

Read-out in assay [2]: flavin-containing dimethylaniline monooxygenases 3 (FMO3), FMO3 (gene 2328)
Put plainly: LTEA_HepaRG_FMO3: Life Technologies and Expression Analysis (LTEA) Assay for flavin-containing dimethylaniline monooxygenases 3 (FMO3) using HepaRG (AID 2283453). The method in brief: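 HepaRG, 48 h exposure, 8-pt half-log series from 100 uM, 0.5% DMSO vehicle, duplicates; FMO3 transcript by Fluidigm TaqMan qRT-PCR, housekeeping-normalized; gain/loss fit vs DMSO.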

Read-out in assay [3]: Cytochrome P450 (CYP1A1), CYP1A1 (gene 1543)
Description: LTEA_HepaRG_CYP1A1: Life Technologies and Expression Analysis (LTEA) Assay for Cytochrome P450 (CYP1A1) using HepaRG (AID 2283454). The procedure, abridged:
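Differentiated HepaRG cells in serum-free induction medium were exposed in duplicate for 48 h to eight half-log concentrations up to 100 uM in 0.5% DMSO. CYP1A1 mRNA was quantified by TaqMan qRT-PCR, normalized to ACTB, GAPDH and POLR2A.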

Read-out in assay [4]: CFLAR gene, CFLAR (gene 8837)
Description: LTEA_HepaRG_CFLAR: Life Technologies and Expression Analysis (LTEA) Assay for CFLAR gene using HepaRG (AID 2283455). The method in brief:
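Differentiated HepaRG cells in serum-free induction medium were exposed 48 h in duplicate to eight half-log concentrations up to 100 uM in 0.5% DMSO; mRNA measured by TaqMan qRT-PCR, normalized to ACTB, GAPDH, POLR2A; bidirectional fitting versus DMSO.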

Read-out in assay [5]: Forkhead box O1 (FOXO1), FOXO1 (gene 2308)
Put plainly: LTEA_HepaRG_FOXO1: Life Technologies and Expression Analysis (LTEA) Assay for Forkhead box O1 (FOXO1) using HepaRG (AID 2283456). The method in brief: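 Differentiated HepaRG cells, in serum-free induction medium with 0.5% DMSO, exposed 48 h in duplicate to 8-point half-log series from 100 uM. FOXO1 mRNA measured by TaqMan qRT-PCR, normalized to ACTB, GAPDH, POLR2A; bidirectional fit versus DMSO.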

Read-out in assay [6]: growth arrest and DNA damage 45 (GADD45A), GADD45A (gene 1647)
Description: LTEA_HepaRG_GADD45A: Life Technologies and Expression Analysis (LTEA) Assay for growth arrest and DNA damage 45 (GADD45A) using HepaRG (AID 2283458). The procedure, abridged: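 Human HepaRG liver cells are treated in duplicate for 48 h with chemicals in 0.5% DMSO, highest concentration 100 uM. Expression is read by qRT-PCR and analyzed in both directions against vehicle.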

Read-out in assay [7]: Forkhead box O3 (FOXO3), FOXO3 (gene 2309)
Description: LTEA_HepaRG_FOXO3: Life Technologies and Expression Analysis (LTEA) Assay for Forkhead box O3 (FOXO3) using HepaRG (AID 2283459). The procedure, abridged: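 Differentiated human HepaRG cells, 48 h post-plating, exposed in duplicate for 48 h in serum-free induction medium; 8-point half-log series from 100 uM in 0.5% DMSO. FOXO3 mRNA by TaqMan qRT-PCR, normalized to ACTB/GAPDH/POLR2A; bidirectional fit versus DMSO.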

Read-out in assay [8]: ABC Transporter (ABCB1), ABCB1 (gene 5243)
Description: LTEA_HepaRG_ABCB1: Life Technologies and Expression Analysis (LTEA) Assay for ABC Transporter (ABCB1) using HepaRG (AID 2283460). The procedure, abridged:
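HepaRG cells exposed in duplicate for 48 h in serum-free induction medium to eight half-log concentrations up to 100 uM in 0.5% DMSO. ABCB1 mRNA quantified by qRT-PCR, normalised to ACTB, GAPDH and POLR2A; fitted bidirectionally versus DMSO.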

Read-out in assay [9]: growth arrest and DNA damage 45 (GADD45B), GADD45B (gene 4616)
Description: LTEA_HepaRG_GADD45B: Life Technologies and Expression Analysis (LTEA) Assay for growth arrest and DNA damage 45 (GADD45B) using HepaRG (AID 2283461). The procedure, abridged: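 Differentiated HepaRG cells, plated 48 h then switched to serum-free induction medium, were exposed 48 h in duplicate to eight half-log concentrations from 100 uM in 0.5% DMSO; mRNA quantified by qRT-PCR, normalized to ACTB/GAPDH/POLR2A, bidirectional fit versus DMSO.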

Read-out in assay [10]: ABC Transporter (ABCB11), ABCB11 (gene 8647)
Put plainly: LTEA_HepaRG_ABCB11: Life Technologies and Expression Analysis (LTEA) Assay for ABC Transporter (ABCB11) using HepaRG (AID 2283463). The method in brief:
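Differentiated human HepaRG cells in serum-free induction medium, dosed in duplicate for 48 h. Eight-point half-log series from 100 uM in 0.5% DMSO; ABCB11 mRNA by qRT-PCR, normalized to ACTB, GAPDH, POLR2A, fitted bidirectionally versus DMSO.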

Read-out in assay [11]: ABC Transporter (ABCC2), ABCC2 (gene 1244)
Description: LTEA_HepaRG_ABCC2: Life Technologies and Expression Analysis (LTEA) Assay for ABC Transporter (ABCC2) using HepaRG (AID 2283464). The method in brief:
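HepaRG cells were plated 48 h, switched to serum-free induction medium, then exposed in duplicate for 48 h to 8 concentrations (top 100 uM, half-log steps, 0.5% DMSO). ABCC2 mRNA was measured by qRT-PCR normalized to ACTB/GAPDH/POLR2A; bidirectional fitting versus DMSO.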

Read-out in assay [12]: Broad substrate specificity ATP-binding cassette transporter ABCG2 (Homo sapiens) (UniProt Q9UNQ0)
Description: LTEA_HepaRG_ABCG2: Life Technologies and Expression Analysis (LTEA) Assay for ABC Transporter (ABCG2) using HepaRG (AID 2283465). The method in brief: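 Differentiated HepaRG cells were exposed for 48 h in serum-free induction medium to 8 half-log concentrations, top 100 uM, in 0.5% DMSO. ABCG2 mRNA was measured by qRT-PCR, normalized to ACTB, GAPDH and POLR2A, with bidirectional fitting versus DMSO.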

Read-out in assay [13]: ATP-citrate lyase (ACLY), ACLY (gene 47)
Description: LTEA_HepaRG_ACLY: Life Technologies and Expression Analysis (LTEA) Assay for ATP-citrate lyase (ACLY) using HepaRG (AID 2283466). The procedure, abridged: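 Differentiated HepaRG cells exposed 48 h in serum-free induction medium to eight half-log concentrations up to 100 uM in 0.5% DMSO, duplicates. Transcript measured by Fluidigm TaqMan qRT-PCR, normalized to ACTB, GAPDH, POLR2A; bidirectional fit versus DMSO.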

Read-out in assay [14]: Peroxisomal acyl-coenzyme A oxidase 1 (ACOX1) gene, ACOX1 (gene 51)
Description: LTEA_HepaRG_ACOX1: Life Technologies and Expression Analysis (LTEA) Assay for Peroxisomal acyl-coenzyme A oxidase 1 (ACOX1) gene using HepaRG (AID 2283467). The procedure, abridged:
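HepaRG cells, plated 48 h then switched to serum-free induction medium, were exposed in duplicate for 48 h to 8-point half-log concentrations up to 100 uM in 0.5% DMSO. ACOX1 mRNA was measured by qRT-PCR, normalized to ACTB/GAPDH/POLR2A, and fitted bidirectionally versus DMSO.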

Read-out in assay [15]: Alkaline Phosphatase, Placental (ALPP) gene, ALPP (gene 250)
Description: LTEA_HepaRG_ALPP: Life Technologies and Expression Analysis (LTEA) Assay for Alkaline Phosphatase, Placental (ALPP) gene using HepaRG (AID 2283468). The method in brief:
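Differentiated human HepaRG cells were plated and cultured 48 h, then exposed in duplicate for 48 h in serum-free induction medium to eight half-log concentrations from 100 uM in 0.5% DMSO. ALPP mRNA was measured by TaqMan qRT-PCR, normalized to ACTB, GAPDH, POLR2A.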

Read-out in assay [16]: Bcl-2 (BAD) gene, BAD (gene 572)
Description: LTEA_HepaRG_BAD: Life Technologies and Expression Analysis (LTEA) Assay for Bcl-2 (BAD) gene using HepaRG (AID 2283469). The method in brief: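 Differentiated HepaRG cells were exposed in duplicate in 0.5% DMSO for 48 h to eight-point half-log concentrations up to 100 uM. BAD mRNA was measured by Fluidigm TaqMan qRT-PCR, normalized to ACTB, GAPDH and POLR2A, and fitted bidirectionally against DMSO.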

Read-out in assay [17]: Bcl-2 (BAX) gene, BAX (gene 581)
Description: LTEA_HepaRG_BAX: Life Technologies and Expression Analysis (LTEA) Assay for Bcl-2 (BAX) gene using HepaRG (AID 2283470). The procedure, abridged:
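Concentration-response endpoint fitted in both directions relative to 0.5% DMSO vehicle. Human HepaRG cultures receive test chemicals for 48 h at up to 100 uM; BAX mRNA is quantified by qRT-PCR against housekeeping genes.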

Read-out in assay [18]: ABC Transporter (ABCC3), ABCC3 (gene 8714)
Description: LTEA_HepaRG_ABCC3: Life Technologies and Expression Analysis (LTEA) Assay for ABC Transporter (ABCC3) using HepaRG (AID 2283462). The procedure, abridged:
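HepaRG cells in serum-free induction medium were exposed for 48 h in duplicate to 8-point half-log concentrations topping at 100 uM in 0.5% DMSO. ABCC3 mRNA was measured by qRT-PCR normalized to ACTB, GAPDH and POLR2A, with bidirectional fitting versus DMSO.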

Activity calls are given as the source filed them. The calls were made as follows: active = hit-call score of the fitted dose curve at least 0.9, where 1 is the maximum; inactive = score below 0.9.

Sequence of Broad substrate specificity ATP-binding cassette transporter ABCG2 (Homo sapiens) (Q9UNQ0 whole entry, looked up): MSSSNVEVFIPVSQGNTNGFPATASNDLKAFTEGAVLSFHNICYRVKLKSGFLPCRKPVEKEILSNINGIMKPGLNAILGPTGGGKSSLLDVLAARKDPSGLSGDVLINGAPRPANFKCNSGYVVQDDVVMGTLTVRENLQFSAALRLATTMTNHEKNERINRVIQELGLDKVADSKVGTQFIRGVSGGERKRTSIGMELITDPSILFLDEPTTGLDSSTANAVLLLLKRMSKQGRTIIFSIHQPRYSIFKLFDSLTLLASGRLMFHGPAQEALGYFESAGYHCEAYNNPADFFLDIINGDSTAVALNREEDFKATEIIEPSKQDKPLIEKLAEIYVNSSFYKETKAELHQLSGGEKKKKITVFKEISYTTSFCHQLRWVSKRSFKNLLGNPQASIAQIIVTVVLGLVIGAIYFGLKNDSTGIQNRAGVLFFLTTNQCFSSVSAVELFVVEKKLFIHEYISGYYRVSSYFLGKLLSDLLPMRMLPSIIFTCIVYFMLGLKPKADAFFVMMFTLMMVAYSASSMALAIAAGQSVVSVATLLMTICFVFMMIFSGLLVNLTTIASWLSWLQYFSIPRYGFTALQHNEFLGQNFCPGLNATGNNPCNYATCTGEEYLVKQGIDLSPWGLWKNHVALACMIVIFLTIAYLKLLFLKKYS

The AC50 is the concentration at which the activity in the assay is half-maximal. Turning to `O=C(O)Cc1cc(I)c(Oc2cc(I)c(O)c(I)c2)c(I)c1`, the half-maximal activity concentration (AC50) in assay [1] was 45.4 µM (active); in [2], 58.1 µM (active); in assay [4] it was 33.5 µM (active); in [5] it was 50.7 µM (active); in assay [6], 50.2 µM (active); in assay [7], 24.8 µM (active). In addition, the AC50 in [9] was 55.4 µM (active); in assay [10], 19.9 µM (active); in [11], 57.7 µM (active); in [12], 51.7 µM (active); in assay [13] it was 56.3 µM (active); in assay [14] it was 56.8 µM (active). In [15], the AC50 is 13.6 µM (active). In addition, the result in [3], in assay [8], in assay [16] and in assay [17] was inactive.

In the case of `CC(C)(C)c1ccc(O)c(C(C)(C)C)c1`, the compound was classed as inactive in [1], in [2], in assay [3], in assay [4], in assay [5] and in assay [6]. Further, the compound was called inactive in assay [7], in assay [9], in assay [10], in [11], in [12] and in [13]. Further, the call in [14], in assay [16] and in [17] was inactive.

Consider `CCCCCCCCCCCCc1ccccc1S(=O)(=O)O`, for which the AC50 in [1] is 88.9 µM (active); in assay [2], 83.3 µM (active); in assay [3] it was 30.6 µM (active); in assay [5], 88.4 µM (active); in assay [7], 87.9 µM (active); in [10], 85.7 µM (active). For the same compound, the AC50 in assay [11] is 12.3 µM (active); in assay [12], 50 µM (active); in [14], 11.7 µM (active); in assay [15] it was 91.6 µM (active); in assay [17] it was 50 µM (active). Further, the call in [4], in [6], in assay [8], in assay [9], in assay [13] and in [16] was inactive.

Regarding `Cc1oc(-c2ccccc2)nc1CCOc1ccc(C[C@H](Nc2ccccc2C(=O)c2ccccc2)C(=O)O)cc1`, the AC50 in assay [1] is 29.4 µM (active); in assay [2] it was 26.4 µM (active); in [3], 11.4 µM (active); in [4], 30 µM (active); in assay [6], 12.4 µM (active); in assay [7], 64.6 µM (active). For the same compound, the AC50 in assay [9] was 58.4 µM (active); in assay [18], 32.5 µM (active); in assay [10], 23.6 µM (active); in assay [11] it was 28.9 µM (active); in assay [12], 27.7 µM (active); in assay [13] it was 22.6 µM (active). Moreover, the AC50 in [14] is 27.3 µM (active). Besides, the outcome in assay [5], in assay [16] and in assay [17] was inactive.

With `OCCC(F)(F)C(F)(F)C(F)(F)C(F)(F)C(F)(F)C(F)(F)F`, the compound was classed as inactive in [1], in assay [2], in assay [4], in assay [5], in [6] and in [7]. The compound was called inactive in [9], in assay [10], in [11], in assay [12], in assay [13] and in assay [14]. Besides, the call in assay [16] and in [17] was inactive. Also, the AC50 in assay [3] is 84.4 µM (active).

Take `CCc1ccc(CCOc2ccc(CC3SC(=O)NC3=O)cc2)nc1` (stereo not given): the half-maximal activity concentration (AC50) was 83.4 µM (active) in assay [1]; 78.7 µM (active) in [2]; 50 µM (active) in [3]; 50 µM (active) in [6]; 11.9 µM (active) in assay [9]; 76.8 µM (active) in assay [10]. For the same compound, the AC50 in assay [12] is 36.4 µM (active); in assay [13] it was 50 µM (active); in assay [14], 0.718 µM (active). In addition, the compound was called inactive in assay [4], in assay [5], in assay [7], in assay [11], in assay [16] and in assay [17].

Turning to `CCCOC(=O)c1ccc(O)cc1`, the compound was called inactive in [1], in assay [2], in [3], in assay [4], in [5] and in assay [6]. The compound was classed as inactive in [7], in assay [9], in assay [10], in assay [11], in [12] and in assay [13]. Moreover, the result in assay [14], in [16] and in [17] was inactive.
